The list is not random: actives were taken first. Their share in the collection is about 8.8%.
HTT cytoprotect: Huntington cell model cytoprotection by ATP luminescence | PC12 HTT-Q103 induced, cytoprotection, ATP luminescence, 40 h | Potency, µM (top dose mostly 56.4 µM), hits mostly activators | actives 0.14% (n = 230,000) | AID 1471; active = well fitted curve in the direction sought with a large enough effect; inconclusive = small, poorly fitted or top-dose-only effect, or another doubt; inactive = no such curve, though single readings can be large; an effect the other way counts as inactive or inconclusive; also: nearly all actives have a fitted effect of over 45% in size
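Compounds were screened for protection of PC12 cells against cell death after tebufenozide induction (100 nM final) of mutant Huntingtin exon 1 (Q103) fused to GFP.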
HTT aggregate: inhibitors of mutant huntingtin aggregate formation in PC12 cells; PC12 HttQ103-GFP aggregates, Acumen cytometry, 40 h; actives 1.1% (n = 220,000); Potency, µM (top dose mostly 46.1 µM), actives largely listed as inhibitors; active = well fitted curve in the direction sought with a large enough effect; inconclusive = small, poorly fitted or top-dose-only effect, or another doubt; inactive = no such curve, though single readings can be large; an effect the other way counts as inactive or inconclusive; also: nearly all actives have a fitted effect of over 60% in size
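Multiplexed with ATP-based cell death, this channel scores GFP aggregates in PC12 cells expressing inducible HTTex1-Q103-GFP. Induction used 100 nM tebufenozide; compounds were tested in concentration series.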
HPGD block: blocks human HPGD enzyme activity; actives 4.3% (n = 150,000); purified HPGD, NADH fluorescence kinetic, PGE2 substrate; P15428; Potency, µM, hits mostly inhibitors
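20 nM HPGD preincubated 15 min at room temperature with compound in 50 mM Tris-HCl pH 8, 0.01% Tween 20. Started with 1 mM NAD+ and 30 uM prostaglandin E2; NADH fluorescence (360/450 nm) read 5 times over 30-s intervals, last minus first.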
LMNA splice mod: modulators of lamin A splicing. HeLa LMNA splicing GFP/RFP minigene ratio, 48 h. AID 1487. Potency, µM (titrated, usually from 46.1 µM), actives largely listed as inhibitors. actives 0.01% (n = 200,000); active = well fitted inhibition curve with a large enough effect in the signal ratio, with a control signal flat, not every such curve was filed as active; inconclusive = small, poorly fitted or top-dose-only effect, or effect the other way, or a change in a side signal; the % refers to the signal ratio
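Read-out is the ratio of GFP to DsRed2 object intensity, acquired by 488 nm laser-scanning cytometry on HeLa lamin A-EGFP minigene reporter cells. Compound incubation 48 hrs at 37 °C in Opti-MEM with 2% FBS; DMSO 0.5% final.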
ALDH1A1 inh: ALDH1A1 (human) enzyme inhibition; P00352; Purified ALDH1A1, NADH fluorescence, propionaldehyde substrate; Potency, µM (doses to about 75.3 µM), actives largely listed as inhibitors; actives 7.3% (n = 220,000)
Target sequence (P00352 whole entry, looked up): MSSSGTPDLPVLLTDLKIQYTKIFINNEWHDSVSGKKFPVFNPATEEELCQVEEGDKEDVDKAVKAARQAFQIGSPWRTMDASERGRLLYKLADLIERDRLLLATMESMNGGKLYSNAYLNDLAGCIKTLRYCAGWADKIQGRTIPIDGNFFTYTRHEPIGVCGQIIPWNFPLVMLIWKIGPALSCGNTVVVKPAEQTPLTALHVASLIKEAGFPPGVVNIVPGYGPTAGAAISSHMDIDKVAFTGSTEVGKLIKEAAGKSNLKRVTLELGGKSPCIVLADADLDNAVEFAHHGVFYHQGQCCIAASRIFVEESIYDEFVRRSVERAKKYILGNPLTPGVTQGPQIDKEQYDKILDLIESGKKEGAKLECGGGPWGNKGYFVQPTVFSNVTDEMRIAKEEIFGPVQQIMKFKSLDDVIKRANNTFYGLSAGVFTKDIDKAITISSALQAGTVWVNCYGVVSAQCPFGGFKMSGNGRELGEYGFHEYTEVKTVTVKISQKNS
Numbers stand for hits; n = inactive; u = inconclusive; x = no result shown; [ ] = remark or other dose. Unless noted, calls follow the shape of the dose curve; as a rule, active = well fitted inhibition curve with a large enough effect (not every such curve was filed as active); inconclusive = small, poorly fitted or top-dose-only effect, or another doubt; inactive = no such curve, though single readings can be large or run the other way.

SMILES	HTT cytoprotect	HTT aggregate	HPGD block	LMNA splice mod	ALDH1A1 inh
N#C/C(=C(/O)CN1CCN(c2ccccc2F)CC1)c1nc(-c2ccc(Cl)cc2)cs1	n	u	n	n	n
O=C(NCc1ccco1)c1cc2c(s1)CCCCC2	n[10 µM]	n	16µM	n	28µM
Cn1ccnc1C[C@@](C)(O)c1ccccc1	n[10 µM]	x	n	x	n[13.5 µM]
C/C(=N/NC(=O)CSc1nc2ccccc2n1C)c1ccncc1	n	n	x	x	10µM
Cc1cc(C)nc(N2CCN(C(=O)c3ccc(S(=O)(=O)N4CCCCCC4)cc3)CC2)n1	n	n	x	u	18µM
Cc1nc2ccccc2c(=O)n1/N=C/c1c(O)ccc2ccccc12	n[10 µM]	n[9.22 µM]	x	u	n
Cc1ccc2cccc(NC(=S)NC(=O)c3ccnn3C)c2n1	n[10 µM]	n	n	n	10µM
CCOc1ccc(-c2nnc(SCC(=O)NCCc3ccccc3)nc2-c2ccc(OCC)cc2)cc1	x	x	x	n	x
CCCn1c2ccccc2c2nnc(SCC(=O)Nc3cc(C)on3)nc21	n[10 µM]	n	n	n	u
Cc1nnsc1S(=O)(=O)Cc1ccccc1C(F)(F)F	u	n	x	x	n
CCS(=O)(=O)c1ccc2oc(Nc3cc(C)cc(C)c3)nc2c1	n	n	n	u	u
CC(C)=NNc1nc(-c2ccccc2)cs1	n[10 µM]	n	n	u	n
O=C(Cn1c(S(=O)(=O)Cc2ccccc2)nc2ccccc21)N1CCCCC1	n	n	n	n	25µM
CCOC(=O)N1CCN(C(=O)c2ccccc2-c2ccccc2)CC1	n	n	n	u	n
O=C(CCCc1nc2ccccc2s1)NCc1ccc(F)cc1	n[10 µM]	u	25µM	n	u
COC(=O)c1c(NC(=O)CSc2nc3ccccc3c(=O)n2-c2ccccc2)sc(C)c1C	x	n	n	n	n
O=C(OCc1nnc(-c2ccccc2)o1)c1ccc2ccccc2n1	n	n	25µM	n	n
CCOC(=O)C1=C(C)NC(=O)NC1c1ccc(-c2ccccc2F)o1 (stereo not given)	n[0.074 µM]	n	n	u	20µM
O=C(COc1ccccc1)NCC(=O)N/N=C/c1cccs1	n	n	n	n	22µM
Cc1ccc(O)c(C(=O)c2cnn(C(=O)COc3ccc(Cl)cc3)c2)c1	n[10 µM]	5.6µM	n	n	1.8µM
C[C@@H](C(=O)O)c1ccc(C[C@@H]2CCCC2=O)cc1	n[1.9 µM]	x	x	x	x
Brc1ccccc1-c1nnc2sc(-c3ccc4c(c3)OCCO4)nn12	n	25µM	u	u	u
O=C(Nc1nnc(-c2ccc(F)cc2)o1)c1cc(Cl)sc1Cl	n[10 µM]	11µM	n	u	n
CCCc1nccn1S(=O)(=O)c1cc(Br)ccc1OC	x	x	x	n	x
CCC(=O)c1ccc2ncccc2c1	n[0.074 µM]	n	n	n	n
SMILES	HTT cytoprotect	HTT aggregate	HPGD block	LMNA splice mod	ALDH1A1 inh
O=C(CCN1CCC(c2ccccc2)C1)c1ccc2c(c1)OCCO2 (stereo not given)	n	u	n	u	0.112µM
O=C(c1ccc2c(c1)C(=O)N(CCCO)C2=O)c1ccc2c(c1)C(=O)N(CCCO)C2=O	n	n	n	n	u
Cc1cccc(C2=N[C@@H](Cc3ccccc3)CO2)c1	n	x	n	x	n
CN(CCCNC(=O)c1cc2c(Cl)nc3ccccc3c2s1)Cc1ccccc1	n	u	x	u	28.2µM
CN(c1ccc(Cl)cc1)S(=O)(=O)c1nnc(NC(=O)C2CCCCC2)s1	x	x	x	n	x
Cc1ccc(CC(=O)N2CCC(c3nc4c(nnn4Cc4ccccc4)c(=O)[nH]3)CC2)cc1	n[10 µM]	u	u	n	n
CNC(=O)COc1ncnc2scc(-c3ccc(F)cc3)c12	n	n	x	u	n
O=C(CCCOc1ccc(Cl)cc1)N1CCCCC1	n	n	1.6µM	n	n
Cc1[nH]c2ccccc2c1C(=O)C(=O)N1CCN(C(=O)c2ccco2)CC1	x	n	x	x	6.3µM
COC(=O)C1(Cc2ccccc2)C=C2C(=C(c3ccccc3)C(=O)C2C)CN1 (stereo not given)	n	x	10µM	x	25µM
O=C(CSc1nnc(-c2ccco2)o1)N1c2ccccc2CCc2ccccc21	n	n	n	u	n
CCN(CC)CCCNC(=O)CN1C(=O)CCn2nc(-c3cn(C)c4ccccc34)cc21	x	x	x	n	x
COCc1cc(C)nc(SCC(=O)Nc2ccc(C)c(C)c2)c1C#N	n[10 µM]	n	u	n	u
O=C(CNC(=O)c1ccco1)OCc1c(F)cccc1Cl	n[10 µM]	n	n	n	n
CCC(C)NC(=S)N1CCN(C(c2ccccc2)c2ccccc2)CC1 (stereo not given)	n[10 µM]	n	n	u	u
CC(C)Sc1nnc(NC(=O)CCc2ccccc2)s1	n	n	x	x	n
Cc1ccc(-c2n[nH]c(=S)n2/N=C\c2ccco2)cc1	n[10 µM]	n	22µM	n	n
CCSC1=NC2(CCCCC2)Nc2sc3c(c21)CCCC3	n	u	4.5µM	n	7.1µM
CCOc1ccccc1N1CCN(C(=O)c2cc3c(s2)CCC3)CC1	n	n	n	n	n
Cc1nc2ccn(Cc3cccnc3)c(=O)c2cc1C(=O)Nc1ccc(F)cc1F	x	x	x	n	x
COc1ccc2c(c1)C(c1ccccc1C)CC(=O)O2 (stereo not given)	n	x	u	x	32µM
COc1cc2c(cc1OC)n(Cc1ccc([N+](=O)[O-])cc1)c(=O)n1nc(-c3ccccc3)nc21	x	x	x	n	x
CC1(C)Cc2nc3oc4c(=S)nc[nH]c4c3cc2CO1	n	n	28µM	n	3.2µM
COc1ccc(-c2nc(SCC(=O)Nc3c(C)cc(C)cc3C)n[nH]2)cc1	x	x	x	n	x
Cn1cc(-c2nnnn2-c2ccccc2)c(=O)c2ccccc21	n	n	n	n	7.1µM
SMILES	HTT cytoprotect	HTT aggregate	HPGD block	LMNA splice mod	ALDH1A1 inh
O=C(/C=C/c1ccco1)N1CCN(S(=O)(=O)c2ccc(F)c(F)c2F)CC1	n	n	x	x	u
Cc1ccc(C)c(S(=O)(=O)N(C(=O)c2ccncc2)c2ccc(OC(=O)c3ccncc3)cc2)c1	n[10 µM]	n[9.22 µM]	x	x	n
Cc1ccc(C)n1-c1ccc(C(=O)Nc2ccccc2F)cc1	n	n	x	x	u
COC(=O)CC1c2ccccc2C=C(/C=C/c2ccc3c(c2)OCO3)N1C(=O)OC (stereo not given)	n[10 µM]	x	u	u	u
O=C(CCc1c[nH]c2ccccc12)N1CCN(c2ccc(O)cc2)CC1	n[10 µM]	n	x	u	8.91µM
CSc1ccc(CNc2ncc(-c3ccccc3)n2C)cc1	x	x	x	n	x
C/C(=N\NC(=O)c1cc(C(C)C)[nH]n1)c1ccco1	n[10 µM]	n	22µM	u	n
O=C(CSc1nc2ccccc2n1S(=O)(=O)c1ccccc1)N1CCCCC1	n	n	1.8µM	n	n
O=C1NN(c2ccccc2)C(=O)/C1=C/c1ccc(-c2ccc(Cl)c(C(=O)O)c2)o1	n	n	x	u	13µM
N/C(=N\OC(=O)CC1CCCCC1)c1cccc([N+](=O)[O-])c1	n[10 µM]	n	n	n	13µM

Screening data from PubChem.
